Among the test systems are SK-MEL-2 melanoma; EKVX NSCLC; SN12C renal; UO-31 renal; TK-10 renal; ACHN renal; CAKI-1 renal; A498 renal; CCRF-CEM leukemia; MOLT-4 leukemia; SR leukemia; RPMI-8226 leukemia; OVCAR-8 ovarian; OVCAR-4 ovarian; SK-OV-3 ovarian; IGROV1 ovarian; OVCAR-3 ovarian; HS 578T breast; NCI/ADR-RES ovarian; OVCAR-5 ovarian.
Common to all, as to experiment: NCI-60 one-dose screen, 48 h (100 = growth as untreated, 0 = no growth, -100 = all killed)
Holding throughout (conditions): 10 µM unless noted

The structures appear in SMILES notation. Compounds without any hit were thinned out: in the full panel of roughly 83,000, 20% have a hit.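 96-well plates, one dose, 48 hours. Percent growth reported; active if below 10.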 Unmarked numbers belong to inactive results. The source made the active and inactive calls.

As for `COc1ccc2[nH]c(O)c(N=Nc3nc(-c4ccc(C#N)cc4)cs3)c2c1`, the growth is 95.8% in the assay with SK-MEL-2 melanoma; 63.9% in the assay on EKVX NSCLC; 20.3% with SN12C renal; 18.3% with UO-31 renal; 55.3% with TK-10 renal; 22.2% with ACHN renal. Moreover, the growth is 35.4% with CAKI-1 renal; 13.2% in the assay on A498 renal; 86.4% with CCRF-CEM leukemia; 84.2% with MOLT-4 leukemia; 17.4% in the assay with SR leukemia; 34.9% in the assay with RPMI-8226 leukemia. Besides, the growth in the assay with OVCAR-8 ovarian is 58.2%; in the assay on OVCAR-4 ovarian, -46.8% (active); in the assay on SK-OV-3 ovarian it was 104%; in the assay on IGROV1 ovarian it was 77.6%; with OVCAR-3 ovarian it was 8.62% (active); in the assay with HS 578T breast it was 36.5%. Further, the growth in the assay on NCI/ADR-RES ovarian is 63.1%.
In the case of `Cc1nn(-c2ccccc2)c2nc(C)n(CC(=O)N/N=C/c3ccccc3O)c(=O)c12`, the growth in the assay on SK-MEL-2 melanoma was 38.1%; in the assay with EKVX NSCLC, 13%; with SN12C renal, 30%; in the assay on UO-31 renal, 13.2%; in the assay on TK-10 renal, 32.8%; in the assay on ACHN renal, 14.6%. Also, the growth with CAKI-1 renal was 22.6%; with A498 renal, 97%; with CCRF-CEM leukemia, 25.7%; in the assay on MOLT-4 leukemia, 22.8%; in the assay with SR leukemia it was 54.7%; with RPMI-8226 leukemia it was 29.1%. Further, the growth in the assay on OVCAR-8 ovarian was 22%; with OVCAR-4 ovarian it was 31.2%; in the assay with SK-OV-3 ovarian, 25%; in the assay with IGROV1 ovarian it was 24.2%; in the assay on OVCAR-3 ovarian it was 51.3%; in the assay on HS 578T breast, 55.4%. For the same compound, the growth with NCI/ADR-RES ovarian was 16.7%.
Take `COc1cc(NC(=O)C(C)C)ccc1C(=O)NC(=S)Nc1ccc(S(N)(=O)=O)cc1`: the growth with SK-MEL-2 melanoma is 97.4%; with EKVX NSCLC, 102%; in the assay on SN12C renal, 100%; in the assay with UO-31 renal, 89.7%; in the assay with TK-10 renal, 94.6%; with ACHN renal it was 103%. Also, the growth was 96.7% with CAKI-1 renal; 150% in the assay on A498 renal; 97.5% in the assay on CCRF-CEM leukemia; 118% in the assay with MOLT-4 leukemia; 111% with SR leukemia; 107% in the assay on RPMI-8226 leukemia. Further, the growth in the assay with OVCAR-8 ovarian was 79.3%; in the assay with OVCAR-4 ovarian, 98.5%; in the assay with SK-OV-3 ovarian, 112%; in the assay on OVCAR-3 ovarian, 92%; in the assay with HS 578T breast, 86.2%; in the assay on NCI/ADR-RES ovarian it was 102%.
On to `CS(=O)(=O)Nc1cc(-c2ccc3ncnc(N4CCc5cc(F)c(Cl)cc54)c3c2)cnc1Cl`, for which the growth in the assay on SK-MEL-2 melanoma is -31.6% (active); in the assay with EKVX NSCLC it was -23% (active); in the assay with SN12C renal, 19.3%; in the assay on UO-31 renal it was 5.68% (active); in the assay on TK-10 renal it was -1.98% (active); with ACHN renal, 9.43% (active). Besides, the growth with CAKI-1 renal is -8.1% (active); in the assay on A498 renal it was -36.5% (active); with CCRF-CEM leukemia it was 16.7%; in the assay with MOLT-4 leukemia, -47.4% (active); in the assay on SR leukemia, -31.9% (active); in the assay with RPMI-8226 leukemia, -9.06% (active). Also, the growth in the assay with OVCAR-8 ovarian is 13.3%; in the assay on OVCAR-4 ovarian, 10.6%; with SK-OV-3 ovarian, -17.5% (active); in the assay with IGROV1 ovarian it was -33.7% (active); with OVCAR-3 ovarian, -22.6% (active); in the assay with HS 578T breast it was -31.8% (active). In addition, in the assay with NCI/ADR-RES ovarian, the growth is 12.1%.
`COc1ccc(-c2nc3ccccc3n2CC(=O)N=Nc2c(O)[nH]c3ccc(Br)cc23)cc1`: the growth is 85.4% with SK-MEL-2 melanoma; 85% in the assay with EKVX NSCLC; 97% in the assay on SN12C renal; 66.7% with UO-31 renal; 94.8% with TK-10 renal; 87.8% with ACHN renal. The growth in the assay on CAKI-1 renal was 74.9%; in the assay with A498 renal it was 139%; in the assay with CCRF-CEM leukemia, 67.2%; with MOLT-4 leukemia it was 37.2%; with SR leukemia it was 7.92% (active); with RPMI-8226 leukemia, 79.1%. In addition, the growth in the assay on OVCAR-8 ovarian was 71.1%; in the assay on OVCAR-4 ovarian, 91.3%; with SK-OV-3 ovarian, 96.8%; in the assay on IGROV1 ovarian it was 60.3%; in the assay with OVCAR-3 ovarian, 48.7%; in the assay with HS 578T breast it was 68.7%. Moreover, the growth with NCI/ADR-RES ovarian was 78.9%.
Consider `COc1ccc2c(c1)C(=O)N(C)C2C1c2c(cc3c(c2OC)OCO3)CCN1C` (stereo unspecified), for which the growth with SK-MEL-2 melanoma is 57.5%; with EKVX NSCLC it was 62.6%; in the assay with SN12C renal, 76.9%; in the assay on UO-31 renal, 49.4%; in the assay on TK-10 renal, 78.6%; in the assay with ACHN renal, 46.5%. For the same compound, the growth is 31.6% with CAKI-1 renal; 91.5% in the assay with A498 renal; 66.3% in the assay with CCRF-CEM leukemia; 46.4% in the assay on MOLT-4 leukemia; 18.8% in the assay on SR leukemia; 73.8% with RPMI-8226 leukemia. Besides, the growth in the assay on OVCAR-8 ovarian was 78.1%; in the assay on OVCAR-4 ovarian, 69.4%; in the assay with SK-OV-3 ovarian, 64%; with IGROV1 ovarian it was 43.2%; with OVCAR-3 ovarian, 9.03% (active); with HS 578T breast, 48.4%. Further, the growth in the assay with NCI/ADR-RES ovarian is 27.9%.
Take `COc1ccc([C@H]2C(C(=O)c3ccc(Cl)cc3)C3(N[C@@H]2c2ccccc2)C(=O)Nc2ccccc23)cc1` (stereo partly specified): the growth was -29.6% (active) in the assay on SK-MEL-2 melanoma; 21.6% in the assay on EKVX NSCLC; 6.41% (active) in the assay on SN12C renal; 13.2% in the assay with UO-31 renal; 43.4% in the assay on TK-10 renal; 11.2% in the assay with ACHN renal. Also, the growth in the assay on CAKI-1 renal was 14%; in the assay on A498 renal it was 40.2%; with CCRF-CEM leukemia, 45.8%; in the assay on MOLT-4 leukemia, 18.9%; in the assay on RPMI-8226 leukemia, 10.4%; in the assay on OVCAR-8 ovarian, 32.7%. The growth in the assay on OVCAR-5 ovarian is 50.5%; with OVCAR-4 ovarian, 31.1%; with SK-OV-3 ovarian, 72.5%; in the assay on IGROV1 ovarian, 35.6%; with OVCAR-3 ovarian, 27.4%; with HS 578T breast, 53.7%. Moreover, in the assay on NCI/ADR-RES ovarian, the growth is 12.2%.
On to `Nc1nn2c(-c3cc4cc(Br)ccc4oc3=O)ccnc2c1N=Nc1ccccc1`, for which the growth is 16.1% in the assay with SK-MEL-2 melanoma; 36.4% in the assay with EKVX NSCLC; -24.4% (active) with SN12C renal; 30.2% with UO-31 renal; 39.9% in the assay on TK-10 renal; 0.225% (active) in the assay on ACHN renal. Further, the growth with CAKI-1 renal is 15.1%; with A498 renal it was -17% (active); with CCRF-CEM leukemia, 94.5%; in the assay with MOLT-4 leukemia it was 87.1%; in the assay with SR leukemia, 1.69% (active); in the assay with RPMI-8226 leukemia it was 75.2%. Further, the growth with OVCAR-8 ovarian was -14.9% (active); in the assay with OVCAR-4 ovarian it was -5.33% (active); with SK-OV-3 ovarian it was -6.82% (active); in the assay with IGROV1 ovarian, 13.1%; in the assay with OVCAR-3 ovarian, 27.1%; in the assay on HS 578T breast, -20.7% (active). In addition, the growth with NCI/ADR-RES ovarian is -16.7% (active).

The record behind these values is PubChem BioAssay (NCI).
